Measurements taken from PubChem BioAssay AID449762 (Southern Research Specialized Biocontainment Screening …, 2010).
Hit rate of the full screen: of about 330,000 compounds, about 1,900 (0.58%) were called active. About 4% were inconclusive and are not listed. No stated cut-off is given here; in the data, inconclusive means inhibition above about 70% without an active follow-up result; inactive means below that. These entries were drawn from the full list. Measured potencies and affinities stand elsewhere.

test: M. tuberculosis growth inhibition, HTS (AID 449762);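 further: bacterial growth assessed after seven days of incubation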; conditions: M. tuberculosis H37Rv growth inhibition, 7H9 media; at 25 µM; hits give high values

SMILES | inhibition
O=C(NCc1ccc2c(c1)OCO2)C1CCCN1S(=O)(=O)c1ccc(Cl)cc1 (stereo not drawn) | -0.02% (inactive)
CC(=O)Nc1cccc(NC(=S)Nc2cccc(Cl)c2Cl)c1 | 0.32% (inactive)
COc1cc(/C=C2\N=C(C)OC2=O)cc(OC)c1OC | 6.29% (inactive)
COc1cc(/C=C2\SC(c3ccc(C)cc3)=NC2=O)cc(OC)c1OC | -5.86% (inactive)
Cc1cccc(/C=N\NC(=O)c2sccc2-n2cccc2)c1 | 0.5% (inactive)
COC(=O)C1=C(c2cccc(C#N)c2)C[C@@H]2CC[C@H]1N2C(=O)NCCc1ccccc1 | -2.69% (inactive)
NNC(=O)c1sccc1OCc1ccc(Cl)cc1Cl | 39.9% (inactive)
CNC(=S)NNC(=O)c1sccc1OCc1ccc(Cl)cc1Cl | -1.67% (inactive)
CC(C)CC(CO)N1CCN(C(=O)c2ccc(Cl)c(Cl)c2)CCC1=O (stereo not drawn) | -0.29% (inactive)
COc1ccc(NC(=O)c2nnn(CC(=O)Nc3ccccc3OC)c2N)c(OC)c1 | -1.76% (inactive)
O=C(N=Nc1c(O)n(Cc2ccccc2)c2ccccc12)c1ccc(O)cc1 | 8.8% (inactive)
Cn1cnnc1SCc1ccc(C(=O)N=Nc2c(O)n(C)c3ccccc23)cc1 | -4.97% (inactive)
Cc1nc2ccccc2c(=O)n1NC(=O)C1CC1 | 4.78% (inactive)
CCCCCCC1CCC(C(=O)Nn2c(C)nc3ccccc3c2=O)CC1 (stereo not drawn) | 12.2% (inactive)
COc1ccc(NC(=O)C2CC(c3c(F)cccc3Cl)=NO2)cc1 (stereo not drawn) | 0.25% (inactive)
COc1ccc(OCCOc2cccc(C=C3C(=O)NC(=O)NC3=O)c2)cc1 | 21.3% (inactive)
O=C(COc1ccc(Cl)cc1)NCCNC(=O)c1cnccn1 | 5.05% (inactive)
O=C(NCC(c1ccco1)N1CCc2ccccc21)C(=O)Nc1ccccc1F (stereo not drawn) | 8.05% (inactive)
CCCCOc1ccc(-c2nnn(CC(=O)Nc3ncc(CC(=O)OCC)s3)n2)cc1 | 4.47% (inactive)
CCC(C(=O)O)n1nnc(-c2ccc(-c3ccc(OC)cc3)cc2)n1 (stereo not drawn) | 4.02% (inactive)

SMILES | inhibition
CC1Cc2ccccc2N1C(=O)CN1CCC(C(N)=O)CC1 (stereo not drawn) | 0.29% (inactive)
Cc1ccc(CNC(=O)c2ccc3c(=O)[nH]c4c(C(=O)NCC5CCCO5)sc(=S)n4c3c2)cc1 (stereo not drawn) | 6.08% (inactive)
O=C(NCc1ccccc1)c1ccc2c(=O)[nH]c3c(C(=O)NCC4CCCO4)sc(=S)n3c2c1 (stereo not drawn) | 9.46% (inactive)
COC(=O)c1ccc(NC(=S)N2CCN(Cc3ccccc3Cl)CC2)cc1 | 3.97% (inactive)
COc1ccc(OC)c(NC(=O)CSc2nc(N3CCOCC3)nc(N3CCOCC3)n2)c1 | -13% (inactive)
COc1ccc(Nc2ncc3c(n2)CC(c2ccc(C)cc2)CC3=O)cc1 (stereo not drawn) | 11% (inactive)
COc1ccc(Nc2ncc3c(n2)CC(c2ccc(OC)cc2)CC3=O)cc1 (stereo not drawn) | 5.93% (inactive)
CC(=O)c1c(COC(=O)c2cccc(C)c2)nc2ccccc2[n+]1[O-] | -1.11% (inactive)
CC(=O)c1c(N2CCCCC2)nc(=S)n(-c2ccccc2)c1C | -9.27% (inactive)
CN1CCC(N(C)C(=O)c2ccc(Cl)c(S(=O)(=O)Nc3cc(Cl)ccc3Cl)c2)CC1 | -3.22% (inactive)
O=C(CCCN1C(=O)c2cccnc2C1=O)N1CC(=O)N(CCc2ccccc2)C(=O)C1 | 2.7% (inactive)
CC1CCN(CCNC(=O)C2CCN(S(=O)(=O)c3cccc4nsnc34)CC2)CC1 | -5.73% (inactive)
O=C(Cn1ncc(N2CCCC2)c(Cl)c1=O)c1ccc(Cl)cc1 | -5.18% (inactive)
CO/N=C(\Cn1ncc(N2CCOCC2)c(Br)c1=O)c1ccc(Cl)cc1 | -12.1% (inactive)
O=C(NCCC(=O)N1CCC2(CC1)NCCc1[nH]cnc12)c1cccc(C(F)(F)F)c1 | -1.8% (inactive)
CS(=O)(=O)Nc1ccc(C2=NN(C(=O)c3ccco3)C(c3ccccc3)C2)cc1 (stereo not drawn) | 2.8% (inactive)
C=CCSC1=N/C(=C/c2ccsc2)C(=O)N1c1ccccc1 | -5.05% (inactive)
Cc1cc(C)n(-c2ccc(C(=O)Nc3ccc4c(c3)OCO4)cc2)n1 | 12.7% (inactive)
Cc1cc(C)n(-c2ccc(C(=O)NCc3ccc4c(c3)OCO4)cc2)n1 | 8.5% (inactive)
COc1ccc(CCNC(=O)CCc2nc3sc4c(c3c(=O)[nH]2)CCCC4)cc1 | -1.73% (inactive)

SMILES | inhibition
CCCCC(CC)COC(=O)CCCCC(=O)OCC(CC)CCCC (stereo not drawn) | 12.3% (inactive)
CCCCC(CC)CO (stereo not drawn) | -4.02% (inactive)
Cc1csc(NC(=O)c2cccs2)n1 | -0.19% (inactive)
Nc1ccc2nonc2c1[N+](=O)[O-] | -0.05% (inactive)
Nc1cc(N2CCCCCC2)c2nonc2c1[N+](=O)[O-] | -8.43% (inactive)
COc1cccc2sc(N(CCN(C)C)C(=O)/C=C/c3cccs3)nc12 | 8.94% (inactive)
Cc1cccc2sc(N(CCN(C)C)C(=O)/C=C/c3cccs3)nc12 | 51.5% (inactive)
CN(CC(=O)Nc1ccc(S(=O)(=O)N2CCCC2)cc1)Cc1ccc(Cl)cc1Cl | -3.94% (inactive)
O=C(CCC(=O)N(CC(=O)NC1CCCC1)Cc1ccc(F)cc1)Nc1nccs1 | 7.88% (inactive)
O=C(NC1CC1)c1cccc(S(=O)(=O)Nc2ccccc2F)c1 | -4.2% (inactive)
CCN(CC)c1ccc2cc(-c3nc4ccccc4[nH]3)c(=O)oc2c1 | 4.76% (inactive)
CCN(CC)c1ccc(/C=N/Nc2nc3ccccc3[nH]2)c(O)c1 | 19.6% (inactive)
O=c1c2oc3ccccc3c2[nH]c(=S)n1-c1ccc(F)cc1 | 0.38% (inactive)
Cc1ccc(C2Oc3ccccc3C3=C2C(c2cccs2)n2ncnc2N3)cc1 (stereo not drawn) | 55.2% (inactive)
Fc1ccc(C2C3=C(Nc4ncnn42)c2ccccc2OC3c2ccncc2)cc1 (stereo not drawn) | -5.07% (inactive)
C/C=C\C=C\C(=O)N1CC2(CC(c3cccc(NC(=O)COc4ccc(Cl)cc4)c3)=NO2)C[C@H]1C(N)=O (stereo partly drawn) | 23.8% (inactive)
COc1c(C)cc(C(=O)C2CCCN(Cc3ccc(Oc4ncccn4)cc3)C2)cc1C (stereo not drawn) | 7.33% (inactive)
COc1cccc(C(=O)C2CCCN(Cc3ccccn3)C2)c1 (stereo not drawn) | 33.9% (inactive)
